# Laboratory results published in PubChem BioAssay AID1159580 (chemical genetic matrix, 2015).
# The whole screen tested about 5,500 compounds, of which about 2,000 (36%) were called active. Another 18% or so got no clear call; they are omitted. Some of the results follow. Unmarked numbers belong to inactive results. Rule as the data show it: active = normalized growth mostly below about 0.91 (no sharp cut-off); inconclusive = no clear call, values can overlap the other calls; inactive = mostly above about 0.92.
# Experiment: chemical genetic growth profiling, strain panel (AID 1159580);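 also: tested at 20 µM; growth read once vehicle control cultures reached saturation at 30 °C; 1 = growth at the plate median or of vehicle wells; lower values mean less growth of the strain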
# Settings: S. cerevisiae deletion strains, growth OD
# [1] = locus YAL013W, strain DEP1, hits give low values
# [2] = locus YBR229C, strain ROT2, hits give low values
# [3] = locus YDL101C, strain DUN1, hits give low values
# [4] = locus YDL134C, strain PPH21, hits give low values
# [5] = locus YDR150W, strain NUM1, hits give low values
# [6] = locus YEL061C, strain CIN8, hits give low values
# [7] = locus YGR078C, strain PAC10, hits give low values
# [8] = locus YHR030C, strain SLT2, hits give low values
# [9] = locus YHR087W, strain rtc3, hits give low values
# [10] = locus YJR043C, strain POL32, hits give low values
# [11] = locus YJR075W, strain HOC1, hits give low values
# [12] = locus YLR039C, strain RIC1, hits give low values
# [13] = locus YLR058C, strain SHM2 (second series), hits give low values
# [14] = locus YLR085C, strain ARP6, hits give low values
# [15] = locus YLR262C, strain YPT6, hits give low values
# [16] = locus YML094W, strain GIM5, hits give low values
# [17] = locus YMR219W, strain ESC1, hits give low values
# [18] = locus YMR263W, strain SAP30, hits give low values
# [19] = locus YNL153C, strain GIM3, hits give low values
# [20] = locus YNL298W, strain CLA4 (second series), hits give low values
# [21] = locus YNL322C, strain KRE1, hits give low values
# [22] = locus YNR030W, strain Alg12, hits give low values
# [23] = locus YPL055C, strain LGE1, hits give low values
# [24] = locus YPL241C, strain CIN2, hits give low values
# [25] = locus YPR135W, strain CTF4, hits give low values
compound,measurement,setting,value
N#Cc1c(Cl)cccc1N1CCC(C(=O)NC(=O)Nc2ccc(Cl)cc2)CC1,normalized growth,[1],0.998
same,normalized growth,[2],1.01
same,normalized growth,[3],1
same,normalized growth,[4],1.03
same,normalized growth,[5],1.04
same,normalized growth,[6],1.01
same,normalized growth,[7],1.01
same,normalized growth,[8],1.04
same,normalized growth,[9],1.02
same,normalized growth,"locus YJL187C, strain SWE1, hits give low values",1.01
same,normalized growth,[10],1
same,normalized growth,[11],1.05
same,normalized growth,[12],1.01
same,normalized growth,[13],1.03
same,normalized growth,[14],1.07
same,normalized growth,[15],0.998
same,normalized growth,[16],1.04
same,normalized growth,[17],1.02
same,normalized growth,[18],1.01
same,normalized growth,"locus YMR307W, strain GAS1, hits give low values",1.03
same,normalized growth,[19],1.01
same,normalized growth,[20],1.02
same,normalized growth,[21],1.01
same,normalized growth,[22],1.03
same,normalized growth,[23],1.1
same,normalized growth,[24],1.01
same,normalized growth,[25],1.04
N#Cc1c(Cl)cccc1N1CCCC1,normalized growth,[1],0.877 (active)
same,normalized growth,[2],0.935
same,normalized growth,[3],0.87 (active)
same,normalized growth,[4],0.98
same,normalized growth,[5],0.85
same,normalized growth,[6],0.891 (active)
same,normalized growth,[7],0.851 (active)
same,normalized growth,[8],0.615 (active)
same,normalized growth,[9],0.886 (active)
same,normalized growth,[10],0.861 (active)
same,normalized growth,[11],0.801 (active)
same,normalized growth,[12],0.576 (active)
same,normalized growth,[13],0.952
same,normalized growth,[14],0.791
same,normalized growth,[15],0.567 (active)
same,normalized growth,[16],0.779 (active)
same,normalized growth,[17],0.931 (active)
same,normalized growth,[18],0.915
same,normalized growth,"locus YNL128W, strain TEP1, hits give low values",0.922
same,normalized growth,[19],0.833 (active)
same,normalized growth,[20],0.762 (active)
same,normalized growth,[21],0.929 (active)
same,normalized growth,[22],0.83 (active)
same,normalized growth,"locus YOL006C, strain TOP1, hits give low values",0.473 (active)
same,normalized growth,[23],0.776 (active)
same,normalized growth,[24],0.815 (active)
same,normalized growth,[25],0.769
